Laboratory results taken from PubChem BioAssay (EPA / NIEHS).
“And” between values parts separate entries of the source, which are not always exact repeats. Identical values can stand only once. Results filed as inconclusive are left out. More than one record can exist for a structure, and the calls need not agree. The source made the active and inactive calls. The calls were made as follows, unless noted: active = hit-call score of the fitted dose curve at least 0.9, where 1 is the maximum; inactive = score below 0.9.

Experiments:
[1] = ATG_PBREM_CIS: Attagene CIS-FACTORIAL HepG2 Assay for human Phenobarbital-responsive Enhancer Module (PBREM) (AID 2282955); conditions: HepG2 PBREM cis-reporter, Attagene multiplexed transcription; actives raise or lower the signal
Procedure, shortened: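 HepG2, transient MRTU transfection, 24 h dosing; RNA → oligo(dT) RT → PCR → 6-FAM extension → HpaI → CE. Bidirectional fit vs DMSO.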

[2] = target: Paired box protein Pax-6 (Homo sapiens) (UniProt P26367); test: ATG_Pax6_CIS: Attagene CIS-FACTORIAL HepG2 Assay for human Paired Box 6 (PAX6) (AID 2282956); conditions: HepG2 CIS-FACTORIAL PAX6 reporter transcription, RNA readout; actives raise or lower the signal
Procedure, shortened: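 Read-out is reporter transcript level, measured by RT-PCR with fluorescent primer extension and capillary electrophoresis after 24 h dosing of transfected HepG2 cells. Activity in either direction fitted relative to DMSO control.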

[3] = ATG_PXRE_CIS: Attagene CIS-FACTORIAL HepG2 Assay for human Pregnane X Receptor Element (PXRE) (AID 2282957); conditions: HepG2 Attagene CIS-FACTORIAL PXRE reporter, mRNA; actives raise or lower the signal
Procedure, shortened: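 Reporter transcripts under endogenous PXR-responsive cis-regulation quantified from total RNA of transfected HepG2 cells 24 h post-dosing, via RT-PCR with fluorescent primer extension and capillary electrophoresis. Gain or loss of signal fitted against DMSO baseline.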

[4] = ATG_PPRE_CIS: Attagene CIS-FACTORIAL HepG2 Assay for human Peroxisome Proliferator-activated Response Element (PPRE) (AID 2282958); conditions: HepG2 PPRE cis-element reporter, Attagene transcription factor profiling; actives raise or lower the signal
Procedure, shortened: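 Transcript-level reporter induction in transfected HepG2 cells after 24 h chemical exposure, quantified by fluorescence from RT-PCR products separated by capillary electrophoresis.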

[5] = ATG_RORE_CIS: Attagene CIS-FACTORIAL HepG2 Assay for human RAR-related Orphan Receptor Element (RORE) (AID 2282959); conditions: HepG2 Attagene cis-factorial RORE reporter, mRNA; actives raise or lower the signal
Procedure, shortened: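 Multiplexed reporter assay measuring mRNA induction from a cis promoter element in transiently transfected HepG2 cells after 24 h treatment. Detection via RT-PCR and capillary electrophoresis fluorescence; DMSO serves as baseline.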

[6] = ATG_Sox_CIS: Attagene CIS-FACTORIAL HepG2 Assay for human SRY-box transcription factor (SOX) (AID 2282960); conditions: HepG2 Attagene cis-factorial SOX reporter, mRNA; actives raise or lower the signal
Procedure, shortened: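 Cells were transfected with reporter constructs under cis-regulatory promoters, then exposed to chemicals for 24 h. Reporter transcripts were quantified by fluorescence after RT-PCR and capillary electrophoresis; activity was fitted in both directions against DMSO.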

[7] = target: Transcription factor Sp1 (Homo sapiens) (UniProt P08047); test: ATG_Sp1_CIS: Attagene CIS-FACTORIAL HepG2 Assay for human Specificity Protein 1 (Sp1) (AID 2282961); conditions: HepG2 Sp1 cis-reporter transcription, actives raise or lower the signal
Procedure, shortened: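 Measures mRNA induction of an Sp1-linked reporter in HepG2 cells 24 h post-dosing. Multiplexed reporters read by RT-PCR and capillary electrophoresis; DMSO serves as negative control and baseline.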

[8] = ATG_SREBP_CIS: Attagene CIS-FACTORIAL HepG2 Assay for human Sterol Regulatory Element Binding (SREBP) (AID 2282962); conditions: HepG2 Attagene cis-factorial SREBP reporter, mRNA; actives raise or lower the signal
Procedure, shortened: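 Endogenous SREBP activity read as cis-element-driven reporter transcript in transiently transfected HepG2, 24 h post-dosing; quantified via RT-PCR plus capillary electrophoresis of fluorescent fragments. Gain or loss of signal fitted relative to DMSO baseline.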

[9] = target: Signal transducer and activator of transcription 3 (Homo sapiens) (UniProt P40763); test: ATG_STAT3_CIS: Attagene CIS-FACTORIAL HepG2 Assay for human Signal Transducer and Activator of Transcription 3 (STAT3) (AID 2282963); conditions: HepG2, Attagene cis-factorial STAT3 reporter transcription; actives raise or lower the signal
Procedure, shortened: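 Fluorescence intensity of 6-FAM-labelled reporter fragments, separated by capillary electrophoresis after RT-PCR, gave the signal. Cells were HepG2 transfected with cis-element reporter units and treated 24 h; fitting was bidirectional relative to DMSO.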

[10] = ATG_TA_CIS: Attagene CIS-FACTORIAL HepG2 Assay for human TA Basal Promoter (AID 2282964); conditions: HepG2 Attagene CIS-factorial TA basal promoter reporter; actives raise or lower the signal
Procedure, shortened: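 Fluorescence from labelled RT-PCR reporter fragments, separated by capillary electrophoresis, gives the signal. Cells: HepG2 transiently carrying multiple reporter units, 24 h chemical dosing. Gain or loss relative to DMSO.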

[11] = ATG_TCF_b_cat_CIS: Attagene CIS-FACTORIAL HepG2 Assay for human T-Cell-Factor with beta-catenin (TCF/b-cat) (AID 2282965); conditions: HepG2 TCF/beta-catenin cis-reporter transcription, actives raise or lower the signal
Procedure, shortened: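 HepG2 cells transiently transfected with cis-promoter-driven multiplexed reporter units; reporter mRNA measured 24 h after dosing by RT-PCR, FAM labelling, HpaI digestion and capillary electrophoresis. Bidirectional fitting relative to DMSO baseline.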

[12] = ATG_TAL_CIS: Attagene CIS-FACTORIAL HepG2 Assay for human TAL Basal Promoter (AID 2282966); conditions: HepG2 Attagene cis-factorial TAL promoter reporter; actives raise or lower the signal;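 also: background control endpoint measuring basal TAL promoter reporter mRNA not a specific factor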
Procedure, shortened: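 Background-control endpoint: basal TAL promoter reporter transcripts in transiently transfected HepG2, measured 24 h after dosing. Read-out by RT-PCR with fluorescent primer extension and capillary electrophoresis; gain or loss of signal fitted relative to DMSO.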

[13] = ATG_TGFb_CIS: Attagene CIS-FACTORIAL HepG2 Assay for human Transforming Growth Factor (TGF) (AID 2282967); conditions: HepG2 Attagene CIS TGFb reporter, mRNA transcription; actives raise or lower the signal
Procedure, shortened: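 Bidirectional fitting relative to DMSO gave the endpoint. Underlying data: reporter mRNA from HepG2 cells carrying transiently transfected cis-regulated reporter constructs, harvested 24 h after dosing and analyzed by RT-PCR and capillary electrophoresis.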

[14] = ATG_VDRE_CIS: Attagene CIS-FACTORIAL HepG2 Assay for human Vitamin D Receptor Element (VDRE) (AID 2282968); conditions: HepG2 VDRE cis-reporter transcription, actives raise or lower the signal
Procedure, shortened: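 Compounds were applied for 24 h to HepG2 cells transfected with promoter-regulated reporter units. Total RNA was reverse-transcribed, and reporter amplicons were fluorescently labelled and sized by capillary electrophoresis.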

[15] = target: Estrogen receptor (Homo sapiens) (UniProt P03372); test: ATG_ERa_TRANS: Attagene TRANS-FACTORIAL HepG2 Assay for human Estrogen Receptor alpha (ERa) (AID 2282970; active = hit-call score of the fitted dose curve at least 0.9, where 1 is the maximum); conditions: HepG2 Attagene TRANS ERa GAL4 reporter, mRNA
Procedure, shortened: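 Reporter transcripts were measured 24 h after dosing by RT-PCR with fluorescent primer extension and capillary electrophoresis. The system is transiently transfected HepG2 expressing exogenous NR-Gal4 chimeras driving GAL4-UAS reporters; DMSO is the baseline.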

[16] = target: X-box-binding protein 1 (Homo sapiens) (UniProt P17861); test: ATG_Xbp1_CIS: Attagene CIS-FACTORIAL HepG2 Assay for human X-box Binding Protein 1 (XBP1) (AID 2282972); conditions: HepG2 XBP1 cis-element reporter, Attagene multiplex; actives raise or lower the signal
Procedure, shortened: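 Reporter transcripts were quantified by RT-PCR with fluorescent primer extension and capillary electrophoresis after 24 h chemical exposure. Cells: transiently transfected HepG2 carrying cis-regulated reporter constructs; data fitted bidirectionally relative to DMSO.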

[17] = ATG_M_19_TRANS: Attagene TRANS-FACTORIAL HepG2 Assay for M19 Transcription Factor (Internal Marker) (AID 2282974; active = hit-call score of the fitted dose curve at least 0.9, where 1 is the maximum); conditions: HepG2 Attagene TRANS-FACTORIAL M19 internal marker reporter
Procedure, shortened: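 After transfection of HepG2 with GAL4-UAS-driven reporter constructs, cells are dosed for 24 h. Total RNA is reverse-transcribed, reporter sequences PCR-amplified and labelled, then HpaI-digested and sized by capillary electrophoresis.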

[18] = target: Nuclear receptor subfamily 1 group I member 3 (Homo sapiens) (UniProt Q14994); test: ATG_CAR_TRANS: Attagene TRANS-FACTORIAL HepG2 Assay for human Constitutive Androstane Receptor (CAR) (AID 2282969; active = hit-call score of the fitted dose curve at least 0.9, where 1 is the maximum;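 also: activators raise reporter mRNA above DMSO so AC50 marks induction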); conditions: HepG2 Attagene TRANS-FACTORIAL CAR reporter
Procedure, shortened: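 Transiently transfected HepG2, multiplex TRANS reporters (CAR-Gal4 chimera driving GAL4-UAS reporter). 24 h dosing. Readout: reporter transcript by RT-PCR + capillary electrophoresis, fluorescence intensity; positive direction vs DMSO.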

[19] = target: Steroid hormone receptor ERR1 (Homo sapiens) (UniProt P11474); test: ATG_ERRa_TRANS: Attagene TRANS-FACTORIAL HepG2 Assay for human Estrogen-Related Receptor alpha (ERRa) (AID 2282971; active = hit-call score of the fitted dose curve at least 0.9, where 1 is the maximum); conditions: HepG2 Attagene TRANS reporter, ERRa transactivation
Procedure, shortened: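 Reporter transcripts from ERRa-Gal4 chimera activity measured in transiently transfected human HepG2 cells 24 hours after dosing, using RT-PCR with 6-FAM primer extension, HpaI digestion and capillary electrophoresis; DMSO is baseline.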

[20] = ATG_GAL4_TRANS: Attagene TRANS-FACTORIAL HepG2 Assay for GAL4 (Internal Marker) (AID 2282976; active = hit-call score of the fitted dose curve at least 0.9, where 1 is the maximum); conditions: HepG2 Attagene TRANS GAL4 internal marker reporter
Procedure, shortened: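 In transfected human HepG2 liver cells dosed 24 h, GAL4 reporter mRNA serves as a baseline marker. Detection by RT-PCR with fluorescent capillary electrophoresis, activity fitted upward relative to DMSO.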

Measured: AC50

Nuclear receptor subfamily 1 group I member 3 (Homo sapiens), sequence (Q14994 whole entry, looked up, the tested form may be a part): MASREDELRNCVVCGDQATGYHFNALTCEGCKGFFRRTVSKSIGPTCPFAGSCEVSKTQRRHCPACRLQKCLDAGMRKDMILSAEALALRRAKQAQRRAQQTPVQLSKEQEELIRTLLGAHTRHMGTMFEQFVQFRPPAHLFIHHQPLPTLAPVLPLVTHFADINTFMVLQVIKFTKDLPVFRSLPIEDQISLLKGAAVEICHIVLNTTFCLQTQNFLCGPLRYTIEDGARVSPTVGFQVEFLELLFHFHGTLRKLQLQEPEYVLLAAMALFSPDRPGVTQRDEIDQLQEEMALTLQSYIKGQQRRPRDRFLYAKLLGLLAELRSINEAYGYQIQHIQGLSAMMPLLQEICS
Signal transducer and activator of transcription 3 (Homo sapiens), sequence (P40763 whole entry, looked up, the tested form may be a part): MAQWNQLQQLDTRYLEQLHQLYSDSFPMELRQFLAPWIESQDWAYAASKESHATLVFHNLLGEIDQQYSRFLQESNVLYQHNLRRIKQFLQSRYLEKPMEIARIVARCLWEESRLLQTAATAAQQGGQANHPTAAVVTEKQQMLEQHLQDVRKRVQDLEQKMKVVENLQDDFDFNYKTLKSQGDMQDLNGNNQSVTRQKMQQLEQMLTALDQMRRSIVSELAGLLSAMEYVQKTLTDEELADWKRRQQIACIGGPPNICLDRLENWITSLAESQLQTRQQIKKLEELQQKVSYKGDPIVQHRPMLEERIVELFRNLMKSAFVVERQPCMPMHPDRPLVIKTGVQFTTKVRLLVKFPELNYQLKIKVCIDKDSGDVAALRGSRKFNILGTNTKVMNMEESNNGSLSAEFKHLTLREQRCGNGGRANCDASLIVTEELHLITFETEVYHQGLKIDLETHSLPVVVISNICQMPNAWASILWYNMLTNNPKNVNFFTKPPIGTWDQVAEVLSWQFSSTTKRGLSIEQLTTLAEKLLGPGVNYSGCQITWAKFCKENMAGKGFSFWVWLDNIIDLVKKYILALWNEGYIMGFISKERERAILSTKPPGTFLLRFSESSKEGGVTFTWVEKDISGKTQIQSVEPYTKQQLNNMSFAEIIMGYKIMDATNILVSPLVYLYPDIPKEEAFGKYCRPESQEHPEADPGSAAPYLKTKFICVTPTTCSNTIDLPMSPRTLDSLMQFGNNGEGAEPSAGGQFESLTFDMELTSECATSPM
Transcription factor Sp1 (Homo sapiens), sequence (P08047 whole entry, looked up): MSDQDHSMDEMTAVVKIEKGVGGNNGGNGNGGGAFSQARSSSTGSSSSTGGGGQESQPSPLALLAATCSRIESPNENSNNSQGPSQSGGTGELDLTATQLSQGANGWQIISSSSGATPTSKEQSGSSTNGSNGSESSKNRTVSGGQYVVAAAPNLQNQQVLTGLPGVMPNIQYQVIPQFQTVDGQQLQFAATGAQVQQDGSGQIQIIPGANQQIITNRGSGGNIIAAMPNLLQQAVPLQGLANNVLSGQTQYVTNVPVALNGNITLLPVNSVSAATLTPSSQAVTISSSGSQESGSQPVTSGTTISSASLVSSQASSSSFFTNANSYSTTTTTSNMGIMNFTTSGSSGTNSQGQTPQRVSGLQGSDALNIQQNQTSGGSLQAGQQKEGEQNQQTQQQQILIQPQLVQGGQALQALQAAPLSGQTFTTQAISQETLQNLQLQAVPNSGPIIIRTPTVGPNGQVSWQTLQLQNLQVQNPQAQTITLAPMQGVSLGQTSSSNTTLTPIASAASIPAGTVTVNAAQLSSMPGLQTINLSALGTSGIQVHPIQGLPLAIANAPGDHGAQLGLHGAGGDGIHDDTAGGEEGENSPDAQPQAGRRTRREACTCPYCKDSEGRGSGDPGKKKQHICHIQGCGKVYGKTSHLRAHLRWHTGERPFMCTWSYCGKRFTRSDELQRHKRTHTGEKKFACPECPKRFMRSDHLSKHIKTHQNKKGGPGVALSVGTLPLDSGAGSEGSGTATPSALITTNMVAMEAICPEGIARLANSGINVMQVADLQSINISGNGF
Paired box protein Pax-6 (Homo sapiens), sequence (P26367 whole entry, looked up): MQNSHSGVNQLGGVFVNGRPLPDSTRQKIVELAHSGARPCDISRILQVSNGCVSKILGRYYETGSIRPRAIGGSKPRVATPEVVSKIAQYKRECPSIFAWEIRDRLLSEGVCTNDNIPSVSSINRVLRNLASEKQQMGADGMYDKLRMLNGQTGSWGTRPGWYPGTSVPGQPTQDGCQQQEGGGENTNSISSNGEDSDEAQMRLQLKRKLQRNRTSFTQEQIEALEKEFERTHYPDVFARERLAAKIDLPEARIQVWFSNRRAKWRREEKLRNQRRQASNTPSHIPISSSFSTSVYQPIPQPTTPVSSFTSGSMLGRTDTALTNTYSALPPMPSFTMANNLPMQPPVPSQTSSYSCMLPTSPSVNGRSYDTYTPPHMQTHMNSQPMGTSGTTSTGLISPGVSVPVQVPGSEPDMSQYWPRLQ
Steroid hormone receptor ERR1 (Homo sapiens), sequence (P11474 whole entry, looked up, the tested form may be a part): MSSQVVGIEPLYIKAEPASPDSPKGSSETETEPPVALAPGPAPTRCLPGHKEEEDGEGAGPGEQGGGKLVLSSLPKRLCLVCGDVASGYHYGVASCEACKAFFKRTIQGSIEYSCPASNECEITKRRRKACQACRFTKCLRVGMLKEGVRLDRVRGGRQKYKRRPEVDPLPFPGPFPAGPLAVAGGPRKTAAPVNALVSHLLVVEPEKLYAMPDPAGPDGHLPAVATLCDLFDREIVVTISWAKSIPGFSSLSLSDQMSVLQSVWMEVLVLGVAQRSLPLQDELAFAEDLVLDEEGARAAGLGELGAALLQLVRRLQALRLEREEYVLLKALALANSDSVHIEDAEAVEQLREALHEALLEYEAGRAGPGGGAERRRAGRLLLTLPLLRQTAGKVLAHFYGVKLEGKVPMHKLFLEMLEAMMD
Estrogen receptor (Homo sapiens), sequence (P03372 whole entry, looked up, the tested form may be a part): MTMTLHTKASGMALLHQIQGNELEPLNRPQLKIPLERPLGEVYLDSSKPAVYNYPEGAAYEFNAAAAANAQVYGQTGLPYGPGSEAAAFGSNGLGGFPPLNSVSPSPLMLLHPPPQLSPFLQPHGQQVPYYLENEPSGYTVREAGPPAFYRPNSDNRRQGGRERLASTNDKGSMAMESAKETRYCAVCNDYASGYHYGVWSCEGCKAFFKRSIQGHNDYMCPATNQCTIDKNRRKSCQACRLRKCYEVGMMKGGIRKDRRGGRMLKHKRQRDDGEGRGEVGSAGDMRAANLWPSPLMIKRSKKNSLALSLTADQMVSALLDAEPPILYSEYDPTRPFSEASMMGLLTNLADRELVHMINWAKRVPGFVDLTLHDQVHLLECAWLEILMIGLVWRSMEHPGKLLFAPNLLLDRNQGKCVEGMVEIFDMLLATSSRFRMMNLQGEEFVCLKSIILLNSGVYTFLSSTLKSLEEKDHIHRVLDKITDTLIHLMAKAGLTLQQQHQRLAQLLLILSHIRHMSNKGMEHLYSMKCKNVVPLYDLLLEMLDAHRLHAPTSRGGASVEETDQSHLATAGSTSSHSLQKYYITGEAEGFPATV
X-box-binding protein 1 (Homo sapiens), sequence (P17861 whole entry, looked up): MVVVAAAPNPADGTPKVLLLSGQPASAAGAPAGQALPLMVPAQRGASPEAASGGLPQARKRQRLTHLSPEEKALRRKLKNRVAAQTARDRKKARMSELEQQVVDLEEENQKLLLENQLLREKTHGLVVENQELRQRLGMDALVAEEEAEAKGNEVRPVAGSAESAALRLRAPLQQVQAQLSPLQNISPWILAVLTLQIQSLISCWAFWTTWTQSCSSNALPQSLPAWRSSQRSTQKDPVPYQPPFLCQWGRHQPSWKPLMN

CCOC(=O)COc1cc(-n2ncc(C(F)(F)F)c(C)c2=O)c(F)cc1Cl
active: [3] 28.5 µM
not listed: [18] | [19] | [20]
inactive: all other assays above

O=C(Nc1ccc([N+](=O)[O-])cc1Cl)c1cc(Cl)ccc1O
active: [1] 0.7 µM | [3] 0.426 µM | [7] 0.7 µM | [8] 0.7 µM | [16] 0.493 µM
not listed: [5] | [14] | [15] | [18] | [19] | [20]
inactive: all other assays above

CCOC(=O)C(C)Oc1ccc(Oc2nc3ccc(Cl)cc3o2)cc1 (stereo unspecified)
not listed: [5] | [15] | [19] | [20]
inactive: all other assays above

N#CSCSc1nc2ccccc2s1
inactive: [1] | [2] | [3] | [4] | [6] | [7] | [8] | [9] | [10] | [11] | [12] | [13] | [14] | [18] | [15] | [16]
active: [2] 11.1 µM | [3] 3.49 µM | [4] 2.81 µM | [7] 17.8 µM | [11] 1.99 µM | [13] 1.52 µM | [16] 14.3 µM

O=C(c1ccccc1)C1CCCCC1
inactive: [1] | [2] | [4] | [6] | [7] | [8] | [9] | [10] | [11] | [12] | [13] | [14] | [18] | [19] | [16] | [17] | [20]
active: [1] 53.2 µM | [3] 26.9 µM [middle of 4 runs] | [4] 31.5 µM and 67.1 µM | [14] 42.8 µM | [15] 25.3 µM [middle of 4 runs]

CCCCOC(=O)[C@@H](C)Oc1ccc(Oc2ccc(C(F)(F)F)cn2)cc1
active: [3] 50 µM
not listed: [2] | [19] | [20]
inactive: all other assays above

CCOC(=O)c1ccc(O)cc1
inactive: [1] | [2] | [3] | [6] | [7] | [8] | [9] | [10] | [11] | [12] | [13] | [14] | [18] | [16] | [17] | [20]
active: [2] 100 µM | [8] 43.7 µM | [14] 42.8 µM | [16] 100 µM

C[C@]12CC[C@@H]3c4ccc(O)cc4C[C@@H](CCCCCCCCCS(=O)CCCC(F)(F)C(F)(F)F)[C@H]3[C@@H]1CC[C@@H]2O (stereo partly specified)
active: [1] 0.376 µM | [3] 363 nM [middle of 4 runs] | [14] 1 µM and 1.5 µM
inactive: [1] | [2] | [4] | [6] | [7] | [8] | [9] | [10] | [11] | [12] | [13] | [14] | [15] | [19] | [16] | [17] | [20]

COc1c(Cl)ccc(Cl)c1C(=O)O
not listed: [19] | [20]
inactive: all other assays above

OB(O)O
active: [3] 81.3 µM
not listed: [2] | [5] | [20]
inactive: all other assays above

COC(=O)CSc1cc(N=c2sc(=O)n3n2CCCC3)c(F)cc1Cl
active: [3] 9.92 µM | [4] 10.4 µM
not listed: [5] | [15] | [17] | [18] | [19] | [20]
inactive: all other assays above

COCCO
inactive: [1] | [2] | [3] | [4] | [6] | [7] | [8] | [9] | [10] | [11] | [12] | [13] | [14] | [18] | [16] | [17] | [20]
active: [3] 24.7 µM
